Most compounds without a hit are left out; they make up all but 2.6% or so of the library.
Cruzain noTriton = cruzain (T. cruzi) inhibition without detergent | Potency, µM, actives largely listed as inhibitors | P25779 | 200,000 compounds, 2.3% hits | AID 1476 | purified cruzain, Z-FR-AMC fluorescence, no detergent; also: nearly all actives have a fitted effect of over 40% in size
Target sequence (P25779 123-467 limits assumed): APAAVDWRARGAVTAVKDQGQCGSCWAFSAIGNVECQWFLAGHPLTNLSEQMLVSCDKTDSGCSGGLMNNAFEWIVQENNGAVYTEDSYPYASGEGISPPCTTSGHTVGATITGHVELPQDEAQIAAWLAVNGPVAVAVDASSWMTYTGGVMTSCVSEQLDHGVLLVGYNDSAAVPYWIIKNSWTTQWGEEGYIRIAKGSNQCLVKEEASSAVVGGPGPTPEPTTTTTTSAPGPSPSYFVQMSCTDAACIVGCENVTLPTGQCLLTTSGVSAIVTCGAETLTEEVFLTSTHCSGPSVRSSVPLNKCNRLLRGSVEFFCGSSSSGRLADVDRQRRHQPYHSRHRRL
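Purified cruzain at 1.5 nM, pre-incubated 15 min with compound at room temperature in 100 mM sodium acetate pH 5.5, 5 mM DTT, 0.00005% Triton X-100. Reaction started with 2 uM Z-FR-AMC; AMC fluorescence increase over 60 s gives rate.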
Cruzain Triton = cruzain (T. cruzi) inhibition with detergent | 200,000 compounds, 0.43% hits | Potency, µM, most hits filed as inhibitors | P25779 | purified cruzain, Z-FR-AMC fluorescence, 0.01% Triton | AID 1478; also: nearly all actives have a fitted effect of over 40% in size
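Cruzain (1.5 nM) preincubated 15 min at RT with compound in 100 mM sodium acetate pH 5.5, 5 mM DTT, 0.01% Triton X-100. Reaction started with 2 uM Z-FR-AMC; AMC fluorescence (ex 360/em 450 nm) change over 60 s gave rate.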
Hits are given with their value; ! = not confirmed by another sample. Calls follow the shape of the dose curve; as a rule, active = well fitted curve in the direction sought with a large enough effect; inconclusive = small, poorly fitted or top-dose-only effect, or another doubt; inactive = no such curve, though single readings can be large; an effect the other way counts as inactive or inconclusive.

COc1ccccc1C1C=C(c2ccc(F)cc2)Nc2nc(-c3ccc(Cl)cc3)nn21 (stereo not drawn) was read as Cruzain noTriton inactive and Cruzain Triton inactive.
CC(=O)N1CCc2cc(S(=O)(=O)NC(Cc3ccccc3)C(=O)Nc3ccc(C)cc3C)ccc21 (stereo not drawn) was read as Cruzain noTriton inactive and Cruzain Triton inactive.
Screening COc1ccc(-c2nc3c(c(=O)[nH]c(=O)n3Cc3ccccc3)n2C)cc1 returned Cruzain noTriton inactive and Cruzain Triton inactive.
Screening Cc1ccc(NC(=O)COC(=O)c2csc3c2CCC(C)C3)cc1S(=O)(=O)N1CCCCC1 (stereo not drawn) returned Cruzain noTriton 25µM and Cruzain Triton inactive.
`Cc1ccc(C)c(N2CCN(C(=O)CCc3nnc4n(CC(C)C)c(=O)c5ccccc5n34)CC2)c1` gave Cruzain noTriton inactive and Cruzain Triton inactive.
Screening C#CCn1c(C2CC(=O)N(c3ccc(OC)cc3)C2)nc2ccccc21 (stereo not drawn) returned Cruzain noTriton inactive and Cruzain Triton inactive.
Screening Fc1ccc(Nc2nc(-c3ccc(F)cc3)c3c(n2)-c2ccccc2OC3)cc1 returned Cruzain noTriton inconclusive and Cruzain Triton inactive.
`CCCC(=O)OC(C(=O)Nc1cc(C(F)(F)F)ccc1Cl)c1ccccc1` (stereo not drawn) gave Cruzain noTriton inactive and Cruzain Triton inactive.
Screening Cc1ccc(Cl)cc1-n1c(=O)c2sc3ccccc3c2n(Cc2ccccc2)c1=O returned Cruzain noTriton inactive and Cruzain Triton inactive.
Screening Cc1ccccc1Nc1sc(C(=O)c2ccc3c(c2)OCO3)c(N)c1S(=O)(=O)c1ccccc1 returned Cruzain noTriton 7.9µM and Cruzain Triton inactive.
COc1ccc(S(=O)(=O)c2c(Nc3ccc(F)cc3)sc(C(=O)c3ccc4c(c3)OCO4)c2N)cc1 was read as Cruzain noTriton inconclusive and Cruzain Triton inactive.
Screening CCCCCOc1ccc(N2C(=O)CC(N(O)c3ccccc3)C2=O)cc1 (stereo not drawn) returned Cruzain noTriton 25µM and Cruzain Triton inactive.
Screening N#Cc1c(Sc2ncc(C(F)(F)F)cc2Cl)nsc1C/C=N\OCc1c(F)cccc1Cl returned Cruzain noTriton 4µM and Cruzain Triton inactive.
`COc1cccc([C@@H]2Oc3ccc(Br)cc3C[C@H]2OC(=O)Nc2ccc(OC(F)F)cc2)c1` gave Cruzain noTriton inconclusive and Cruzain Triton inactive.
CCCN(Cc1cccs1)C(=O)Nc1cc(OC)ccc1OC was read as Cruzain noTriton inactive and Cruzain Triton inactive.
COc1ccc(C)cc1NC(=O)C(OC(=O)CNC(=O)c1ccc(Br)cc1)c1ccccc1 (stereo not drawn) was read as Cruzain noTriton 10µM and Cruzain Triton 7.9µM.
Screening CCOC(=O)N1[C@@H]2C=C(C)[C@@H]2[C@@H]2[C@@H](C)C(=O)N21 returned Cruzain noTriton 13µM and Cruzain Triton 13µM.
`CCOc1ccc(CCNC(=O)CCc2cn(Cc3ccc(F)cc3)c3ccccc23)cc1` gave Cruzain noTriton inactive and Cruzain Triton inactive.
For COc1ccccc1NC(=O)c1oc2ccccc2c1NC(=O)c1ccccc1C(F)(F)F the results were Cruzain noTriton inactive and Cruzain Triton inactive.
`COc1cccc(NC(=O)C(=O)NCCc2csc3nc(-c4ccccc4C)nn23)c1` gave Cruzain noTriton inactive and Cruzain Triton inactive.
For CCC(=O)N1CCc2cc(Br)cc(S(=O)(=O)CCC(=O)Nc3cccc(CC)c3)c21 the results were Cruzain noTriton inactive and Cruzain Triton inactive.
`Cn1c(-c2cccc(OCc3ccccc3)c2)nc2c1c(=O)[nH]c(=O)n2Cc1ccccc1` gave Cruzain noTriton 7.9µM and Cruzain Triton inactive.
For CCOc1ccccc1-n1nnnc1SCC(=O)Nc1cc(C)on1 the results were Cruzain noTriton inactive and Cruzain Triton inactive.
Cc1cccc(N=C2NC(=O)/C(=C/c3cccs3)S2)c1 was read as Cruzain noTriton inconclusive and Cruzain Triton inactive.
`Cc1cc2c(C(C)C)c(O)c(O)c(C=O)c2c(O)c1-c1c(C)cc2c(C(C)C)c(O)c(O)c(C=O)c2c1O` gave Cruzain noTriton inconclusive and Cruzain Triton 25µM!.
For O=C(Cn1ncc2c3ccccc3n(Cc3ccccc3F)c2c1=O)NC1CCCCCC1 the results were Cruzain noTriton inactive and Cruzain Triton inactive.
O=C(CSc1nc2ccccc2nc1Cc1ccc(Cl)cc1)N1CCN(c2ccccc2F)CC1 was read as Cruzain noTriton inactive and Cruzain Triton inactive.
CC(C)n1nc(C(=O)Nc2nnc(SCc3c(Cl)cccc3Cl)s2)c2ccccc2c1=O was read as Cruzain noTriton 13µM and Cruzain Triton inactive.
Screening S=C(NCc1ccc(Cl)c(Cl)c1)Nc1ccc2c(c1)OCO2 returned Cruzain noTriton inactive and Cruzain Triton inactive.
`CCOC(=O)c1oc2ccc(S(=O)(=O)n3nc(-c4ccc(Cl)cc4)cc3N)cc2c1C` gave Cruzain noTriton 13µM and Cruzain Triton inactive.
